In PubChem BioAssay (EPA / NIEHS):
Records with an inconclusive call do not appear. The source made the active and inactive calls. Rule for the calls: active = hit-call score of the fitted dose curve at least 0.9, where 1 is the maximum; inconclusive = response in the unintended direction; inactive = score below 0.9.

Each molecule was assayed against human CYP2A6, CYP2A6 (gene 1548) (UniProt P11509) (assay: NVS_ADME_hCYP2A6: NovaScreen (NVS) CYP450-related Enzyme Activity (ADME) Assay for human CYP2A6 (AID 2283099)).
Chain of human CYP2A6, CYP2A6 (gene 1548) (P11509 whole entry, looked up): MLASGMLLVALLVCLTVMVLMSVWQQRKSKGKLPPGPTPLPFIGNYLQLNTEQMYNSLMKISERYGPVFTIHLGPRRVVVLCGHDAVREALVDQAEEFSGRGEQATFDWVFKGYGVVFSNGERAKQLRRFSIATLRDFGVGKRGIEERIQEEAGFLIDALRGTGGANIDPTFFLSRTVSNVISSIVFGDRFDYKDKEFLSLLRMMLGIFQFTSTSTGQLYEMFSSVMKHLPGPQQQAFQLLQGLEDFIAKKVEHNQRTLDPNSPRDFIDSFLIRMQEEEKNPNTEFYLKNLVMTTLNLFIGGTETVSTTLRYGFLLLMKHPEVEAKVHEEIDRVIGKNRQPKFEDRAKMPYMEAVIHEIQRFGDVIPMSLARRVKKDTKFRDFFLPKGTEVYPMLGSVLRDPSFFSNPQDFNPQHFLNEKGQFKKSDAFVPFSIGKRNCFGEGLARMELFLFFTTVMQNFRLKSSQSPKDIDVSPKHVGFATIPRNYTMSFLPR
In short: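 Fluorescent substrate turnover by recombinant CYP2A6 (insect cell source), 0.5 h read. Screen: 10 uM, duplicate; threshold hits (e.g. 30% inhibition) → singleton concentration-response, top 20 uM. Positive and negative controls on every plate.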

Structure (SMILES)	AC50	outcome
COc1ccc([N+](=O)[O-])cc1N	5.77 µM (active)	–
CCN(CC)CCNc1ccc(CNC=O)c2sc3ccc(OC)cc3c(=O)c12	–	inactive
O=[N+]([O-])c1ccc(O)cc1	–	inactive

Each molecule was assayed against human CYP1A1, CYP1A1 (gene 1543) (UniProt P04798) (assay: NVS_ADME_hCYP1A1: NovaScreen (NVS) CYP450-related Enzyme Activity (ADME) Assay for human CYP1A1 (AID 2283100)).
Chain of human CYP1A1, CYP1A1 (gene 1543) (P04798 whole entry, looked up): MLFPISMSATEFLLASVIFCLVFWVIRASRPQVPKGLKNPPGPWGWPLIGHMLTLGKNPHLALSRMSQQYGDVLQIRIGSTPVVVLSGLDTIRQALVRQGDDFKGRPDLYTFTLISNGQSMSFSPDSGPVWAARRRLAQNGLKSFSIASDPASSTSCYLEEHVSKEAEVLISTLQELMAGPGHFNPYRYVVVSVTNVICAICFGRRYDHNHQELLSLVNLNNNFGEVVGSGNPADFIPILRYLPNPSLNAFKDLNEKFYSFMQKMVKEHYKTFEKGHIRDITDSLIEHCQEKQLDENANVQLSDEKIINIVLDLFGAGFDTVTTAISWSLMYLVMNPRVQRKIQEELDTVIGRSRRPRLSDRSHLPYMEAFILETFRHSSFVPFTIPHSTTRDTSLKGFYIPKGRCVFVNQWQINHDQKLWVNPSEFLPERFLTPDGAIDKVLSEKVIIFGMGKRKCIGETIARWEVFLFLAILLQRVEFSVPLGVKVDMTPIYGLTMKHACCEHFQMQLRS
In short: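 Recombinant hCYP1A1 + fluorogenic substrate, cell-free; 1 h; fluorescence read. Single-point 10 uM (duplicate) → concentration series, max 20 uM. Acetonitrile negative control.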

Structure (SMILES)	outcome	AC50
c1ccc2cc3c(ccc4ccccc43)cc2c1	inactive	–
CCN(CC)CCNc1ccc(CNC=O)c2sc3ccc(OC)cc3c(=O)c12	–	6.62 µM (active)
O=C(OCCOCCOC(=O)c1ccccc1)c1ccccc1	inactive	–
